The inhibition is the relative decrease from the control value, in per cent.

Several values for one entry are separate records, joined by “and”; a condition that tells them apart may be missing. Identical values can stand only once. About 2,300 (0.62%) of roughly 370,000 compounds were called active.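 Rule for the calls: active = inhibition above a per-campaign cutoff equal to the mean of compounds falling between control-based bounds plus 3 SD (cut at about 20% in these data); inactive = the rest.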 What follows is part of a selection rich in actives, with near analogues and random picks from the rest. The source holds several records for some structures; these can differ, active in one and inactive in another.

The target in the assay is Disintegrin and metalloproteinase domain-containing protein 10 (Homo sapiens) (UniProt O14672). In words: blockers of ADAM10 peptide cleavage – biochemical, QFRET, HTS, primary screen (AID 720582).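 Note: 0% = DMSO wells while the 100% control is not disclosed.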 Conditions: recombinant ADAM10, EDANS/DABCYL FRET peptide cleavage, 3 h; at 7 µM; stronger effect = higher value.
Disintegrin and metalloproteinase domain-containing protein 10 (Homo sapiens), sequence (O14672 214-748 limits assumed): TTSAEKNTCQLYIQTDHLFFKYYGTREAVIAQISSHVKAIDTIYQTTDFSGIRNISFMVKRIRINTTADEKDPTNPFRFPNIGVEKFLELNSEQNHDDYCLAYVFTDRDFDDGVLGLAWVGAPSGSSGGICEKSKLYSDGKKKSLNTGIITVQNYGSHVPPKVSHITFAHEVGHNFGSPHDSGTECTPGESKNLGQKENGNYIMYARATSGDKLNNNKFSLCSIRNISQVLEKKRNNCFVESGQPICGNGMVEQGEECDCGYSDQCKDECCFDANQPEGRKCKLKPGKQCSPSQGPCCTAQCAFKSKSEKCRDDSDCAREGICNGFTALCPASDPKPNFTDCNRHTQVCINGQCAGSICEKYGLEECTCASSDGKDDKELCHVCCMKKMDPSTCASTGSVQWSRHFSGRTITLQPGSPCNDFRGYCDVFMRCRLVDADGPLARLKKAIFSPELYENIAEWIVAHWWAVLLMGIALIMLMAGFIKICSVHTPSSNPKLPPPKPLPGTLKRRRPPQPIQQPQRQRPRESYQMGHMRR
With `Cc1cccc(CCNS(=O)(=O)c2ccc3c(c2)NC(=O)CO3)c1`, the inhibition was 0.59% (inactive).
Under `C=CCN(C(=O)[C@@H](CCCC)[C@@H](O)c1ccc(Cl)cc1)c1ccccc1` stands 11.4% (inactive); under `O=S(=O)(c1ccccc1)N(Cc1cccc(F)c1)c1ccccc1`, 22.7% (active).
For `CCOc1ccccc1NC(=O)c1cc(S(=O)(=O)N2CCC3(CC2)OCCO3)ccc1F`, the inhibition was -1.65% (inactive).
For the compound `C=CCC[C@@H](Cc1ccc(F)cc1)C(=O)OC[C@@H](C)NC(=O)[C@H](CC=C)CC(=O)N(CCO)Cc1ccccc1`, the inhibition was 8.58% (inactive).
Under `CC(C)c1ccc(S(=O)(=O)N2CCN(C(C)C(=O)NC3CCCC3)CC2)cc1` (stereo unspecified) stands -11.6% (inactive); under `CC[C@@]12C(=O)N(c3ccccc3)C(=O)N1[C@H](c1ccc(Br)cc1)[C@@H]1C(=O)N(C(C)(C)C)C(=O)[C@@H]12`, 15.3% (inactive); under `Cc1cccc(C(=O)N2CCc3c([nH]c4ccccc34)C2CC(C)C)n1` (stereo unspecified), -15.2% (inactive).
Under `COc1cc(COCC(O)CN2CCN(Cc3ccc4c(c3)OCO4)CC2)cc(OC)c1OC` (stereo unspecified) stands -2.3% (inactive); under `CCCCc1c(-c2ccc(Cl)cc2)ncn1CCc1ccccc1OC`, -7.93% (inactive).
For `Nn1c(SCC(=O)N2c3ccccc3Sc3ccccc32)nnc1-c1n[nH]c2c1CCC2`, the inhibition is -5.44% (inactive).
As to `Cc1ccc(-n2c(SCC(=O)Nc3cccc4ccccc34)nnc2-c2ccco2)cc1`, the inhibition was 9.63% (inactive).
Under `CN(CCc1ccccc1)C(=O)Cn1nc(-c2ccccc2)ccc1=O` stands -9.95% (inactive); under `COc1cccc(C2CC(c3cccs3)=NN2C(=O)CSC2=NCCS2)c1OC` (stereo unspecified), -3.83% (inactive).
Under `CCOc1ccc(Br)cc1S(=O)(=O)Nc1ccc(C(=O)OC(C)C(=O)N(C)c2ccccc2)cc1` (stereo unspecified) stands 22.5% (active); under `CCOc1cc(NC(=O)CCl)c(OCC)cc1NC(C)=O`, -2.95% (inactive); under `COc1ccc(C2CC(c3ccccc3)=NN2C(=O)c2ccc(Cl)c([N+](=O)[O-])c2)cc1` (stereo unspecified), -1.55% (inactive).
Under `O=C(c1cccc(C(F)(F)F)c1)N1CC[C@H]2[C@H](CCCN2Cc2cc(F)cc(F)c2)C1` stands -2.92% (inactive); under `Cc1cc(C)cc(NC(=O)CSc2ccccc2)c1`, 7.73% (inactive); under `O=S1(=O)c2c(NCc3ccco3)cccc2Oc2ccccc2CN1Cc1cn(Cc2cccc(C(F)(F)F)c2)nn1`, -9.48% (inactive).
Consider `Cc1[nH]nc(-c2ccc(OCc3cnn(-c4ccccc4)c3)cc2O)c1Oc1ccc(Cl)cc1`, for which the inhibition is -10.7% (inactive).
Under `Oc1ccc(/C=C/c2c(F)cccc2F)c2cccnc12` stands 5.02% (inactive); under `Cc1cccc(C(=O)Nc2c(-c3ccc(F)cc3)nc3ncccn23)c1`, -329% (inactive); under `CC1(Cc2cccc(C#N)c2)C(=O)Nc2ccc(-c3cccc(C(F)(F)F)c3)cc21` (stereo unspecified), 33.6% (active).
Under `O=C(CN(CC1CCCO1)C(=O)CNS(=O)(=O)c1ccc(Cl)cc1)NCc1ccccc1` (stereo unspecified) stands 3.32% (inactive); under `CCCOc1ccc(Oc2c(Cl)cnn(Cc3cccc4ccccc34)c2=O)cc1`, -13% (inactive); under `C#CCN(C[C@@H]1[C@@H](OC(=O)NC2CC2)[C@@H](OC(=O)NC2CC2)Cn2c(=O)ccc(=O)n21)S(=O)(=O)c1ccc(C)cc1`, -5.52% (inactive).
`COc1ccc(S(=O)(=O)N2CCN(C(C)C(=O)Nc3ccc(C(C)C)cc3)CC2)cc1` (stereo unspecified): the inhibition was 26.6% (active).
Under `CCCNC(=O)C1CC(=O)N(c2ccc(OCc3ccccc3)cc2)C1` (stereo unspecified) stands -1.57% (inactive).
Under `CC(=O)N1CCCN(C2=Nc3ccccc3Sc3ccccc32)CC1` stands 1.32% (inactive); under `CN1C[C@]2(C=C3CCCCC3n3c(=O)n(-c4ccccc4)c(=O)n32)N=C1NC(=O)c1ccccc1` (stereo partly specified), 5.49% (inactive).
Under `FC(F)(F)c1cccc(Cn2ccc3ccc(-c4ccc5ccn(Cc6ccccc6)c5c4)cc32)c1` stands -38.5% (inactive).
As to `O=C1CCC(C(=O)OCC(=O)Nc2ccc(OC(F)F)cc2)=NN1`, the inhibition is 5.49% (inactive).
Under `O=C(Nc1ccc(Cl)c(Cl)c1)N1CC=C(c2ccccc2)CC1` stands -19.8% (inactive); under `O=C(NCCc1c[nH]c2ccc(Cl)cc12)c1ccc([N+](=O)[O-])cc1`, -1.95% (inactive); under `CC(C)CSc1nnc(-c2cccnc2)n1Cc1ccccc1`, -2.15% (inactive).
Turning to `Cc1ccc(C(=O)C2CCN(CC(=O)NCCC(C)C)CC2)cc1`, the inhibition is -6.22% (inactive).
On to `O=C(NCCc1c[nH]c2ccccc12)OCc1cn(-c2c(F)cccc2F)nn1`, for which the inhibition was 2.44% (inactive).
Under `Cc1cccc(OCCNC(=S)NC(=O)c2cccnc2)c1` stands 2.33% (inactive); under `O=C(NCc1ccccc1)c1onc(CSc2nc3ccccc3[nH]2)c1C(=O)NCc1ccccc1`, 23.5% (active).
`COC(=O)CC1CCc2cc(C)cc(C(CC(C)C)NC(=O)[C@H](CC(C)C)NC(=O)OCc3ccccc3)c2O1` (stereo partly specified): the inhibition was -2.1% (inactive).
Under `C[C@@H]1ON(C)[C@H]2C[C@H]3c4[nH]c5cccc(-c6ccc7c(c6)OCO7)c5c4CCN3C[C@@H]12` stands -72.8% (inactive); under `Cc1csc(NC(=O)CSc2nnc(-c3cccnc3)o2)n1`, -10.7% (inactive).
Under `CNC(=O)C[C@H]1C(=O)N(c2ccc(OC)cc2)C[C@@H]1Cc1ccccc1` stands -1.73% (inactive); under `CC(C)Oc1cc(F)ccc1-c1cc(C(=O)Nc2ccc(F)cc2)[nH]n1`, 5.58% (inactive); under `COc1cccc(NC(=O)C2C(c3ccccc3)C2(Cl)Cl)c1` (stereo unspecified), 19.8% (active).
Under `CC(CCN1CCC(C(O)(c2ccccc2)c2ccccc2)CC1)Oc1ccc(C(F)(F)F)cc1` (stereo unspecified) stands 5.96% (inactive).
For the compound `CN1[C@H](Cc2ccccc2)COc2cccc(N3CCSCC3)c2S1(=O)=O`, the inhibition is -1.57% (inactive).
Under `C=C1C(C(C)C)N(C)C2=NC(c3ccccc3)CC(=O)N12` (stereo unspecified) stands -17.1% (inactive).
Under `CCOc1ccc(N2C(=O)CC(N(CCc3ccc(OC)c(OC)c3)C(=S)Nc3ccccc3)C2=O)cc1` (stereo unspecified) stands 23.9% (active) and 6.83% (inactive); under `Cc1ccc(NC(=O)Nc2cc(C)nn2-c2ccccc2)cc1`, -2.62% (inactive); under `CCC[C@H]1C(=O)CC[C@@]23CCCN2C(=O)CCC[C@@H]13`, -1.01% (inactive).
Under `Cc1ccc(Cn2cc(CN3[C@@H](CC(C)C)COc4ccc(Cl)cc4S3(=O)=O)nn2)cc1` stands 2.6% (inactive); under `CC(C)N1CCCCC(NC(=O)C(C)(C)C)C1=O` (stereo unspecified), -0.89% (inactive); under `O=C(Nc1cccc(S(=O)(=O)Nc2ccc(Cl)cc2)c1)c1ccc2c(c1)OCCO2`, 20.5% (active).
On to `O=C1[C@H]2[C@@H](c3ccc(C(F)(F)F)cc3)N[C@]3(CCCN(Cc4ccc(Br)cc4)C3=O)[C@H]2C(=O)N1Cc1ccccc1`, for which the inhibition was 36.9% (active).
Under `CC(=O)C1(C(=O)Nc2nccs2)CC(c2ccccc2C(F)(F)F)=NO1` (stereo unspecified) stands -3.94% (inactive).
On to `COc1ccc(-n2c(SCC(=O)NC3CCCC3)nnc2-c2ccncc2)cc1`, for which the inhibition was -6.99% (inactive).
Under `O=C(C[C@H]1C(=O)N(c2ccc(F)c(F)c2)C[C@@H]1Cc1ccccc1)Nc1ccccc1` stands 23.2% (active); under `O=C(CCS(=O)(=O)c1ccccc1)Nc1ccc(Cl)c(Cl)c1`, -2.68% (inactive).
Under `CCc1ccccc1NC(=O)CSc1nnc(-c2cccs2)o1` stands -1.28% (inactive); under `CC[C@@H](CCC(=O)N(c1ccccc1)c1ccccc1)C1CC1`, -6.31% (inactive).
Under `CC(C)(C)c1ccc(S(=O)(=O)NCC2CCN(C(=O)C(=O)c3cc4ccccc4o3)CC2)cc1` stands 24.4% (active); under `COC(=O)C1CN(CCc2ccccc2)CCS(=O)(=O)N1Cc1cccc(Cl)c1` (stereo unspecified), 2.53% (inactive).
As for `C#CCN(C[C@H]1[C@H](OC(=O)NC2CCCC2)[C@H](OC(=O)NC2CCCC2)C[C@H]2C(=O)N(c3ccccc3)C(=O)[C@@H]12)S(=O)(=O)c1ccc(C)cc1`, the inhibition was 29.4% (active).
Under `COc1ccc(Cl)cc1NC(=O)CN(C)C(=O)CNC(=O)C12CC3CC(CC(C3)C1)C2` stands 0.24% (inactive); under `COc1cccc(Cn2cc(COC(=O)Nc3ccc(F)cc3)nn2)c1`, 3.55% (inactive); under `CCC(C(=O)OCC(=O)Nc1ccccc1-c1ccccc1)c1ccccc1` (stereo unspecified), 20.3% (active).
Take `Cc1cccc(NC(=O)C[C@H]2CC[C@H]3[C@@H](COc4ccc(NC(=O)Nc5ccccc5)cc4C(=O)N3C)O2)c1`: the inhibition was 5.56% (inactive).
Under `COc1ccc(C2CC(c3ccccc3)=NN2C(=O)COC(=O)COc2ccccc2)cc1` (stereo unspecified) stands 20.3% (active); under `COc1cc(SC)ccc1C(=O)Nc1nc(C)cs1`, -7.24% (inactive); under `CCOC(=O)[C@@H]1[C@H]2COc3ccc(Br)cc3[C@H]2N2C(=O)N(c3ccc(C)cc3)C(=O)[C@@]12C`, 1.71% (inactive).
Under `Cc1ccc(S(=O)(=O)N(C)CC(=O)NCCc2c[nH]c3ccccc23)cc1` stands -6.6% (inactive); under `COc1ccc(Cl)cc1NC(=O)COC(=O)c1ccc(Br)o1`, -6.92% (inactive); under `COc1ccc(C(CCN(Cc2ccc(OC)c(OC)c2)C(=O)CCl)c2ccccc2)cc1` (stereo unspecified), 28% (active).
Under `Cc1ccc(C)c(NC(=O)CCS(=O)(=O)c2ccccc2)c1` stands -11.5% (inactive); under `C=CCN1C(=O)[C@H](CC(=O)NCCCN2CCCC2=O)[C@@]2(C(=O)OCC)CCCC=C12`, -5.84% (inactive).
With `c1ccc(C2CNCc3c2ccc2ccccc32)cc1` (stereo unspecified), the inhibition is -2.76% (inactive).
Under `CC(=O)Nc1ccc(C(=O)Nc2cccc(S(=O)(=O)NC3=NCCC3)c2)cc1` stands -1.25% (inactive).
Under `C=CCN(C)CC#Cc1ccccc1` stands -2.28% (inactive).
Under `CCCCCc1c(-c2ccc(OC)c(OC)c2)ncn1CCc1ccccc1OC` stands 22.3% (active).

(Values after PubChem BioAssay AID720582 (The Scripps Research Institute Molecular Screening Center, 2013).)
